Reference: PubChem BioAssay (EPA / NIEHS)
Calls of active or inactive are those of the source. The calls were made as follows: active = hit-call score of the fitted dose curve at least 0.9, where 1 is the maximum; inactive = score below 0.9.

read-out: growth arrest and DNA damage 45 (GADD45A), GADD45A (gene 1647); test: LTEA_HepaRG_GADD45A: Life Technologies and Expression Analysis (LTEA) Assay for growth arrest and DNA damage 45 (GADD45A) using HepaRG (AID 2283458); settings: mRNA level, 48 h; actives raise or lower the signal
Protocol: LTEA_HepaRG is a cell based, multiplexed-readout assay that uses HepaRG, a human liver cell line, with measurements taken at 48 hours after chemical dosing on a 96-well plate.LTEA_HepaRG_GADD45A is one of 102 assay component(s) measured in the LTEA HepaRG cell culture assay. It is a marker of Oxidative Stress.Data from the assay component LTEA_HepaRG_GADD45A was analyzed into 1 endpoint. This assay endpoint, LTEA_HepaRG_GADD45A, was analyzed with bidirectional fitting relative to DMSO as the negative control and baseline of activity. Using a type of inducible reporter, measures of mRNA induction for gain or loss-of-signal activity can be used to understand regulation of transcription factor activity. To generalize the intended target to other relatable targets, this assay endpoint is annotated to the cell cycle intended target family, where the subfamily is Oxidative Stress.
A total of 1060 chemcials from the ToxCast library were tested in eight-point concentration-response experiments. Cell culture and cytotoxicity assays were conducted at Thermo Fisher Scientific's Custom Services facility (Madison, WI). A single lot of human HepaRG cells (Thermo Fisher Scientific, Frederick, MD) was used for the cell culture experiments. 96-well format collagen type I coated plates of human HepaRG cells were prepared using established methods. Briefly, cryopreserved HepaRG cells were thawed, plated at a density of approximately 100,000 cells/well in HepaRG Thaw, Plate, and General Purpose media (HPRG770, Thermo Fisher Scientific), and incubated for 48 hours. 0.5% DMSO was selected as vehicle control to balance the requisite need of DMSO in HepaRG cultures to maintain differentiation (for example, baseline metabolism, proportions of hepatocytes vs. cholangiocytes), while enabling further hepatic receptor pathway activation (for example, PXR and CAR) in response to chemical exposure. 48 hours after plating, the culture medium was replaced with HepaRG Serum-Free Incudtion Media. Cells were exposed to each test chemical in duplicate and maintained in CO2 incubators for another 48 hours. Chemical plates were thawed to room temperature and 200x concentrations of treatment groups were prepared. 8-point conentration-reponse curves were made with the highest exposure at 100 uM, followed by half-log dilutions, all in 0.5% DMSO. Each test plate contained variouse controls, induction positive controls (1mM phenobarbital), cytotoxicity positive controls ([…] aflatoxin B1), vehicle controls (0.5% DMSO), and total lysis controls (0.5% DMSO). Cell morphology images were taken using an Essen IncuCyte FLR automated microscope, with six 96-well plates imaged in about 24 minutes. Images were captured and exported and JPEG files. Spent culture media was transfered to black-well plates for the LDH assay, and remaining media was sorted at -80 C for later use. Cells were treated with RLT buffer and frozen until shipped for gene expression analysis. Total RNA was isolated from the cell suspension in 75 uL of Buffer RLT (Qiagen, Germantown, MD 20874) by Quintiles/Expression Analysis (Durham, NC) using a custom isolation procedure. Total RNA from each plate well was transferred to a preamplification plate. Fluidigm's 96.96 Dynamic ArrayTM (Fluidigm, Amsterdam, the Netherlands) technology was used for gene expression analyses by quantitative reverse transcription polymerase chain reaction (qRT-PCR, performed by Quintiles/Expression Analysis, Durham, NC)89. Standard TaqManTM Assays (Applied Biosystems/ThermoFisher Scientific, Foster City, CA) were used to assess the expression of 93 genes selected based on their selectivity and sensitivity to important hepatic receptors known to be modulated by environmental chemicals; importance in human hepatocyte functionality; and hepatotoxicity. […]

With `CCCN(C1CCN(C(=O)C2CCNCC2)CC1)[C@@H]1CCc2ccc(OC)cc2C1` as the compound, how does the outcome read?
Its outcome is “inactive”.

How did the outcome turn out when `CC(=O)OC[C@H]1O[C@@](COC(C)=O)(O[C@H]2O[C@H](COC(C)=O)[C@@H](OC(C)=O)[C@H](OC(C)=O)[C@H]2OC(C)=O)[C@@H](OC(C)=O)[C@@H]1OC(C)=O` was run?
The outcome was “inactive”.

Which outcome does the source give for `Nc1nc2ncc(CNc3ccc(C(=O)N[C@@H](CCC(=O)O)C(=O)O)cc3)nc2c(=O)[nH]1` here?
Its outcome is “inactive”.

For `CC(C)c1cccc(C(C)C)c1N1C(=O)c2ccc(O)cc2C1=O`, which outcome is on record?
The outcome was “inactive”.

How did the outcome turn out when `COC(=O)CC(=O)OC` was run?
Its outcome is “inactive”.

With `CCOC(=O)c1ccc(C2CCC(NC[C@H](O)COc3ccc(O)c(NS(C)(=O)=O)c3)CC2)cc1` (stereo not given in full) as the compound, how does the outcome read?
The outcome was “inactive”.

With `CCOCCO` as the compound, how does the outcome read?
Its outcome is “inactive”.

For `CCNc1ccccc1`, which outcome is on record?
The outcome was “inactive”.

How did the AC50 turn out when `Cc1[nH]cnc1C[C@H]1CCc2c(C)c3ccccc3n2C1=O` was run?
The AC50 was 62 µM (active).

`Nc1cccc(N)c1` was tested. Which outcome did it give?
Its outcome is “inactive”.

For `CC[C@H]1OC(=O)[C@H](C)[C@@H](O[C@H]2C[C@@](C)(OC)[C@@H](O)[C@H](C)O2)[C@H](C)[C@@H](O[C@@H]2O[C@H](C)C[C@H](N(C)C)[C@H]2O)[C@](C)(O)C[C@@H](C)C(=O)[C@H](C)[C@@H](O)[C@]1(C)O`, which outcome is on record?
The outcome was “inactive”.

With `CC(C)CCO` as the compound, how does the outcome read?
Its outcome is “inactive”.

With `Fc1ccccc1[C@@H](F)COC1CCC(Nc2ncnc3[nH]ncc23)CC1` (stereo not given in full) as the compound, how does the outcome read?
The outcome was “inactive”.

`O=C(O)c1cc(N=Nc2ccc(S(=O)(=O)Nc3ccccn3)cc2)ccc1O` was tested. Which outcome did it give?
The outcome was “inactive”.

How did the outcome turn out when `COC(=O)c1ccccc1O` was run?
The outcome was “inactive”.

Which outcome does the source give for `CC1(C)C(=O)N(Br)C(=O)N1Br` here?
The outcome was “inactive”.

For `CCCCC(CC)COC(=O)CCCCCCCCC(=O)OCC(CC)CCCC` (stereo not given), which outcome is on record?
The outcome was “inactive”.

`O=P(OC(CCl)CCl)(OC(CCl)CCl)OC(CCl)CCl` was tested. Which AC50 did it give?
Its AC50 is 0.21 µM (active).

`CCOC(=O)CC(CC(=O)OCC)(OC(C)=O)C(=O)OCC` was tested. Which outcome did it give?
Its outcome is “inactive”.

With `CCc1cc(SCc2sc(-c3ccc(C(F)(F)F)cc3)nc2CN2CCN(c3ccc(OC)cc3)CC2)ccc1OCC(=O)O` as the compound, how does the AC50 read?
Its AC50 is 8.67 µM (active).

With `CCN(C(=O)c1cc(C)cc(OC[C@H](C)Nc2ccncc2)c1)C(C)C` as the compound, how does the AC50 read?
Its AC50 is 0.232 µM (active).

`COc1cccc(-c2ccc(/C=C\CN3CCCCCC3)cc2Cl)c1` was tested. Which AC50 did it give?
The AC50 was 69 µM (active).

`Cc1c(-c2cccnc2)c2ccccc2n1CCCCC(=O)O` was tested. Which outcome did it give?
The outcome was “inactive”.

With `C1=CCCC=CCCC=CCC1` as the compound, how does the outcome read?
The outcome was “inactive”.

How did the outcome turn out when `CC[C@H](C)C(=O)O[C@H]1C[C@@H](C)C=C2C=C[C@H](C)[C@H](CC[C@@H]3C[C@@H](O)CC(=O)O3)[C@H]21` was run?
The outcome was “inactive”.

`O=c1n(CC2CO2)c(=O)n(CC2CO2)c(=O)n1CC1CO1` (stereo not given) was tested. Which outcome did it give?
The outcome was “inactive”.

Which outcome does the source give for `CCCCC(CC)COC(=O)c1ccc(C(=O)OCC(CC)CCCC)cc1` (stereo not given) here?
Its outcome is “inactive”.

How did the outcome turn out when `COC(=O)c1c(Cl)c(Cl)c(C(=O)OC)c(Cl)c1Cl` was run?
The outcome was “inactive”.

`CCOC(=O)COc1ccc2c(c1)CC(NCC(O)c1cccc(Cl)c1)CC2` (stereo not given) was tested. Which outcome did it give?
Its outcome is “inactive”.

How did the outcome turn out when `O=C(O)c1cccc(Oc2ccccc2)c1` was run?
The outcome was “inactive”.

With `CCn1nc(Cc2ccccc2)cc1C1CCN(C[C@H]2C[C@H](N(C)[C@@H](C(=O)O)C(C)C)C[C@@H]2c2cccc(F)c2)CC1` as the compound, how does the outcome read?
Its outcome is “inactive”.

With `Cc1ccc(N)cc1O` as the compound, how does the outcome read?
Its outcome is “inactive”.

For `CC(C)=CCCC(C)=CC=O`, which outcome is on record?
The outcome was “inactive”.

For `Cn1c(=O)c2c(ncn2C)n(C)c1=O`, which outcome is on record?
The outcome was “inactive”.

Which outcome does the source give for `C[C@](N)(Cc1ccc(O)c(O)c1)C(=O)O` here?
The outcome was “inactive”.

For `CNCc1ccc(NC(=O)c2c[nH]c3c2C(=O)CCC3)cc1`, which outcome is on record?
Its outcome is “inactive”.

How did the outcome turn out when `C=CC(=C)CCC=C(C)C` was run?
The outcome was “inactive”.

`CC(C)(O)c1coc(S(=O)(=O)NC(=O)Nc2c3c(cc4c2CCC4)CCC3)c1` was tested. Which outcome did it give?
Its outcome is “inactive”.

With `CC(O)CN(CCN(CC(C)O)CC(C)O)CC(C)O` (stereo not given) as the compound, how does the outcome read?
Its outcome is “inactive”.

For `COCCOCCOCCOC`, which outcome is on record?
Its outcome is “inactive”.
